40 compounds from PubChem BioAssay (NCI) can be followed below.

This is part of a sample that, as a whole, favours compounds with a hit. Of some 79,000 tested, about 15% had one in any assay. Values without a mark were called inactive. Cut-off read from the data, not from the text of the source: active = growth inhibition above about 70%; inactive = the rest.

The first assay is described as follows: NCI Yeast Anticancer Drug Screen. Data for the rad50 strain (AID 155).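 Note: 0% = growth of vehicle-only cultures of the same strain.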 Particulars: S. cerevisiae rad50 strain growth inhibition; at 50.0 µM; hits give high values. In outline: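 Cells are treated with compound, grown, and their growth is then scored against vehicle-only cultures of the same repair-deficient yeast strain.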
Turning to `CC(C)(CCCOc1ccccc1)NC(=O)c1ccccc1`, the growth inhibition was 17.2%.

As for `CCCOC(=O)C(O)Cc1ccccc1` (stereo not given), the growth inhibition was -26.9%.

`[O-][N+]1=CCCC1`: the growth inhibition is 4.4%.

Turning to `Oc1c(Cl)cc(Cl)cc1C=Nc1cc(C(F)(F)F)ccc1N1CCc2ccccc2C1`, the growth inhibition is 53.5%.

With `CSC(=S)Nc1nc2ccc(C)cc2s1`, the growth inhibition was 21.4%.

Regarding `O=C1CSC(/C(=C\c2ccc(Cl)cc2)c2nc3ccccc3[nH]2)=N1`, the growth inhibition was 11.3%.

With `O=c1c2ccccc2c(=O)c2c1ccc1[nH]c3ccccc3sc12`, the growth inhibition was -7.15%.

Take `CCNC(=S)NNC(=O)c1ccc(N=NN(C)C)cc1`: the growth inhibition was -5.15%.

For `CCOc1ccc2nc(NC(=O)C(=O)C(C(=O)c3ccccc3-c3ccccc3)C3OC(=O)c4ccccc43)sc2c1` (stereo not given), the growth inhibition was -18.7%.

As for `Cc1cccc(C)c1NC(=O)C(=O)CC(=O)/C=C/c1ccccc1`, the growth inhibition was -14.5%.

Take `COc1ccc(C(=O)O[C@H]2[C@@H]3C=CO[C@@H](OC4OC(CO)C(O)C(O)C4O)[C@@H]3[C@@]3(CO)O[C@@H]23)cc1O` (stereo not given in full): the growth inhibition was 31.9%.

As for `COc1ccc2[nH]c(Br)c(CCNC(C)=O)c2c1`, the growth inhibition is -25.6%.

In the case of `O=C(Nc1ccccc1)Oc1ccccc1C1CCCCC1`, the growth inhibition is 26.8%.

On to `O=C(Nc1cccc(O)c1)c1ccc([N+](=O)[O-])cc1`, for which the growth inhibition was 1.5%.

As to `C/C(N=NC(=S)N1CCCCC1)=C1\C=CC=CN1O`, the growth inhibition is 10.8%.

On to `CCOC(=O)C(Cc1ccc(O)cc1)NC(=O)c1cc2c(cn1)[nH]c1ccccc12` (stereo not given), for which the growth inhibition was 11%.

Consider `CC/C(=C\c1ccccc1OC)c1ccncc1`, for which the growth inhibition is 14.2%.

Regarding `CN(C)Cc1cc(C(C)(C)CC(C)(C)C)cc(Br)c1O`, the growth inhibition is 33%.

In the case of `CC(=O)Nc1cccnc1`, the growth inhibition is -18.1%.

In the case of `CCOC(=O)NC(=O)c1cn(CCN2CCN(C(=O)CCCCCCCCCCNc3ncnc4nc[nH]c34)CC2)c(=O)[nH]c1=O`, the growth inhibition is -18.5%.

Consider `COCCOCOCCCC#C[Si](C)(C)C`, for which the growth inhibition was 8.3%.

For `O=C1/C(=C/c2ccccc2)CN(C(=O)OCC(Cl)(Cl)Cl)C/C1=C\c1ccccc1`, the growth inhibition is 2.6%.

In the case of `N#Cc1ccccc1OCCCCOc1ccccc1C#N`, the growth inhibition is 8.7%.

On to `O=[N+]([O-])c1ccc(C2ON2c2ccccc2)cc1` (stereo not given) (tested in a mixture with another compound), for which the growth inhibition is 3.95%.

As for `CNC(=O)NS(=O)(=O)c1cccc([N+](=O)[O-])c1`, the growth inhibition was -0.3%.

As for `NC(Cc1ccc(O)c(O)c1)P(=O)(O)O` (stereo not given), the growth inhibition is -72.8%.

As for `CN(CCCCl)Cc1ccccc1`, the growth inhibition was 1.85%.

For `COC(=O)C1CCC(=O)C(Sc2ccccc2)C1` (stereo not given), the growth inhibition is 25.1%.

For the compound `O=c1c2cc(S(=O)(=O)Nc3ccc(Cl)cc3Cl)ccc2ncn1NS(=O)(=O)c1cccc2ccccc12`, the growth inhibition is 10.9%.

In the case of `CC(=O)OC(C[N+]1(C)CCCCCC1)C[N+]1(C)CCCCCC1`, the growth inhibition was -34.6%.

For the compound `Nc1nc(N)c2nc(-c3ccc(N(CCO)CCO)cc3)c(N)nc2n1`, the growth inhibition is -13.1%.

Regarding `Cc1ccc2c(c1)SC(c1cc3c(cc1Br)OCO3)S2` (stereo not given), the growth inhibition is -10.7%.

Consider `O=C(Nc1cc(Cl)ccc1Cl)Oc1c(Cl)cc(Cl)c(Cl)c1[N+](=O)[O-]`, for which the growth inhibition is 10.2%.

For the compound `CSC(=NCCCCN=C(NS(=O)(=O)c1ccc(Cl)cc1)SC)NS(=O)(=O)c1ccc(Cl)cc1`, the growth inhibition was -18.1%.

As to `CSC(C1c2ccccc2N(C)C2=NC(=O)N(C)C(=O)C21Cl)S(=O)(=O)c1ccc(C)cc1` (stereo not given), the growth inhibition was 50.2%.

Consider `CCC(C(O)C(C)C)[N+](=O)[O-]` (stereo not given), for which the growth inhibition was 14.2%.

As for `COc1ccc(C(Cc2cc(OC)c(OC)cc2Br)NC=O)cc1OC` (stereo not given), the growth inhibition is 0.3%.

Consider `CCOC(=O)CCc1ccc(NC(=O)/C=C/c2ccc([N+](=O)[O-])o2)cc1`, for which the growth inhibition is 55%.

Turning to `O=C1CSC(/C(=C/c2ccccc2)c2nc3ccccc3[nH]2)=N1`, the growth inhibition is 6.65%.

For the compound `CC1(C(=O)O)CCCC1C(CCC(=O)O)C(=O)O` (stereo not given), the growth inhibition is -13.8%.

The next assay in a line: NCI Yeast Anticancer Drug Screen. Data for the mec2-1 strain (AID 157). Particulars: S. cerevisiae mec2-1 strain, at 50.0 µM, hits give high values. In outline: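 Readout is yeast growth inhibition, normalised to vehicle-treated controls, in the mec2-1 strain exposed to compound.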
With `CC(C)(CCCOc1ccccc1)NC(=O)c1ccccc1`, the growth inhibition was -1.15%.

Take `CCCOC(=O)C(O)Cc1ccccc1` (stereo not given): the growth inhibition was 18.2%.

As to `[O-][N+]1=CCCC1`, the growth inhibition is -13.9%.

Turning to `Oc1c(Cl)cc(Cl)cc1C=Nc1cc(C(F)(F)F)ccc1N1CCc2ccccc2C1`, the growth inhibition is 0.25%.

Regarding `CSC(=S)Nc1nc2ccc(C)cc2s1`, the growth inhibition was 0.4%.

As for `O=C1CSC(/C(=C\c2ccc(Cl)cc2)c2nc3ccccc3[nH]2)=N1`, the growth inhibition is 11.2%.

As to `O=c1c2ccccc2c(=O)c2c1ccc1[nH]c3ccccc3sc12`, the growth inhibition was -1.75%.

`CCNC(=S)NNC(=O)c1ccc(N=NN(C)C)cc1`: the growth inhibition is 12.8%.

With `CCOc1ccc2nc(NC(=O)C(=O)C(C(=O)c3ccccc3-c3ccccc3)C3OC(=O)c4ccccc43)sc2c1` (stereo not given), the growth inhibition is 23.9%.

As to `Cc1cccc(C)c1NC(=O)C(=O)CC(=O)/C=C/c1ccccc1`, the growth inhibition is -20.2%.

Take `COc1ccc(C(=O)O[C@H]2[C@@H]3C=CO[C@@H](OC4OC(CO)C(O)C(O)C4O)[C@@H]3[C@@]3(CO)O[C@@H]23)cc1O` (stereo not given in full): the growth inhibition is 23.9%.

As to `COc1ccc2[nH]c(Br)c(CCNC(C)=O)c2c1`, the growth inhibition is -7.4%.

As to `O=C(Nc1ccccc1)Oc1ccccc1C1CCCCC1`, the growth inhibition is 2.4%.

Regarding `O=C(Nc1cccc(O)c1)c1ccc([N+](=O)[O-])cc1`, the growth inhibition was 18.6%.

`C/C(N=NC(=S)N1CCCCC1)=C1\C=CC=CN1O`: the growth inhibition is -6.8%.

`CCOC(=O)C(Cc1ccc(O)cc1)NC(=O)c1cc2c(cn1)[nH]c1ccccc12` (stereo not given): the growth inhibition was 16.2%.

`CC/C(=C\c1ccccc1OC)c1ccncc1`: the growth inhibition is -0.1%.

As to `CN(C)Cc1cc(C(C)(C)CC(C)(C)C)cc(Br)c1O`, the growth inhibition is 21.4%.

With `CC(=O)Nc1cccnc1`, the growth inhibition is -3.85%.

`CCOC(=O)NC(=O)c1cn(CCN2CCN(C(=O)CCCCCCCCCCNc3ncnc4nc[nH]c34)CC2)c(=O)[nH]c1=O`: the growth inhibition is -6.75%.

Take `COCCOCOCCCC#C[Si](C)(C)C`: the growth inhibition was 25.9%.

With `O=C1/C(=C/c2ccccc2)CN(C(=O)OCC(Cl)(Cl)Cl)C/C1=C\c1ccccc1`, the growth inhibition was 7.3%.

As to `N#Cc1ccccc1OCCCCOc1ccccc1C#N`, the growth inhibition is 14%.

As for `O=[N+]([O-])c1ccc(C2ON2c2ccccc2)cc1` (stereo not given) (tested in a mixture with another compound), the growth inhibition is -1.45%.

Consider `CNC(=O)NS(=O)(=O)c1cccc([N+](=O)[O-])c1`, for which the growth inhibition was 5.35%.

Regarding `NC(Cc1ccc(O)c(O)c1)P(=O)(O)O` (stereo not given), the growth inhibition is -38%.

As for `CN(CCCCl)Cc1ccccc1`, the growth inhibition is -26.8%.

Turning to `COC(=O)C1CCC(=O)C(Sc2ccccc2)C1` (stereo not given), the growth inhibition was -11.9%.

In the case of `O=c1c2cc(S(=O)(=O)Nc3ccc(Cl)cc3Cl)ccc2ncn1NS(=O)(=O)c1cccc2ccccc12`, the growth inhibition was -5.4%.

As to `CC(=O)OC(C[N+]1(C)CCCCCC1)C[N+]1(C)CCCCCC1`, the growth inhibition is -4.8%.

As to `Nc1nc(N)c2nc(-c3ccc(N(CCO)CCO)cc3)c(N)nc2n1`, the growth inhibition was -14.8%.

With `Cc1ccc2c(c1)SC(c1cc3c(cc1Br)OCO3)S2` (stereo not given), the growth inhibition is -22.1%.

For the compound `O=C(Nc1cc(Cl)ccc1Cl)Oc1c(Cl)cc(Cl)c(Cl)c1[N+](=O)[O-]`, the growth inhibition was -37.1%.

`CSC(=NCCCCN=C(NS(=O)(=O)c1ccc(Cl)cc1)SC)NS(=O)(=O)c1ccc(Cl)cc1`: the growth inhibition was -27%.

In the case of `CSC(C1c2ccccc2N(C)C2=NC(=O)N(C)C(=O)C21Cl)S(=O)(=O)c1ccc(C)cc1` (stereo not given), the growth inhibition is 12.2%.

In the case of `CCC(C(O)C(C)C)[N+](=O)[O-]` (stereo not given), the growth inhibition was 1.45%.

Turning to `COc1ccc(C(Cc2cc(OC)c(OC)cc2Br)NC=O)cc1OC` (stereo not given), the growth inhibition is 7.35%.

With `CCOC(=O)CCc1ccc(NC(=O)/C=C/c2ccc([N+](=O)[O-])o2)cc1`, the growth inhibition is 29.1%.

`O=C1CSC(/C(=C/c2ccccc2)c2nc3ccccc3[nH]2)=N1`: the growth inhibition is -1.75%.

For `CC1(C(=O)O)CCCC1C(CCC(=O)O)C(=O)O` (stereo not given), the growth inhibition was 15.1%.
